NCF1 inh: inhibitors of human p47phox binding | AID 1274 | actives 0.53% (n = 220,000) | p47phox/p22phox peptide binding, fluorescence polarization, 2 h | inhibition, % at 24.7 µM | P14598;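 active = inhibition above about 30%, limit read from the data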;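 also: 0% = p47phox with labelled peptide and 100% = labelled peptide alone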
HMGR II inh: inhibitors of class II HMG-CoA reductase from Enterococcus faecalis | purified E. faecalis HMGR, NADPH absorbance 340 nm kinetic | inhibition, % at 10 µM | actives 0.41% (n = 190,000) | AID 1066;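 active = inhibition above a set limit, the median over all tested compounds plus 3 SD, cut at about 9.5% in these data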;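 also: enzyme runs in reverse so mevalonate oxidation gives rising NADPH absorbance; 0% = complete reaction with DMSO and 100% = background rate lacking mevalonate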
dFosB act: activators of mouse delta FosB homodimer; actives 0.99% (n = 340,000); purified delta FosB, TAMRA-CDK5 oligo fluorescence polarization; percent of positive-control signal above neutral wells; activation, % at 25 µM; P13346;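 active = mean activation above about 17%, with every replicate also reaching it, limit read from the data, passing the limit was not always enough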
Target sequence (P13346 whole entry, looked up): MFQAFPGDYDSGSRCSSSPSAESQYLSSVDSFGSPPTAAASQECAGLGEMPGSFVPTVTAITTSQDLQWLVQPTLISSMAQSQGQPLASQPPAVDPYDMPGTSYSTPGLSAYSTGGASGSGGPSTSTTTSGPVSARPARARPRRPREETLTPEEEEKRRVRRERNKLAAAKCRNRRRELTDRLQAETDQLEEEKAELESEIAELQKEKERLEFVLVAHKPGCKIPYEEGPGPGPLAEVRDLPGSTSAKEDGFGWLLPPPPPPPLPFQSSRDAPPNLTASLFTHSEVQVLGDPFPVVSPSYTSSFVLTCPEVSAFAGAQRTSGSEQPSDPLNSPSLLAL
14-3-3 Bad inh: disrupts binding of bovine 14-3-3 zeta to phospho-Bad peptide; TR-FRET 14-3-3zeta/Dy647-pBad peptide displacement, 1 h; inhibition, % at 21.7 µM; actives 0.71% (n = 220,000);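 active = inhibition above about 70%, limit read from the data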;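 also: 0% = full 14-3-3 plus peptide FRET controls and 100% = background without 14-3-3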
Target sequence (P63103 whole entry, looked up): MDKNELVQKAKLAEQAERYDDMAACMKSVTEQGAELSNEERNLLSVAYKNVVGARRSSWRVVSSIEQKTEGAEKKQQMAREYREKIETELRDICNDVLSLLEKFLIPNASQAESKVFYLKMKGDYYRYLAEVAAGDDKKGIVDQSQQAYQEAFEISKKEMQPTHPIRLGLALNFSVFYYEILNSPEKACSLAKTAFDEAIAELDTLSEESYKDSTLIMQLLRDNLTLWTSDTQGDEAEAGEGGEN
An asterisk follows results filed as active; nt = no result given; + = active, no number; [ ] = another dose, or the depositor's remark. Rows were chosen to be rich in hits. Some 1.9% of all compounds tested hit in one or more screens of this group.

SMILES	NCF1 inh	HMGR II inh	dFosB act	14-3-3 Bad inh
Cc1ccccc1NC(=O)Cn1nnc(S(=O)(=O)c2ccc(C(C)(C)C)cc2)c1N	1.4	18.2*	-3.9	6.0
Cc1oc(-c2ccc(Cl)cc2)[n+]([O-])c1C	9.5	0.0	-0.7	83.8*
COc1ccc(CC(=O)NNC2=Nc3cccc4cccc2c34)cc1	-79.2	nt	-19.0	8.7
O=C(NN1C(=O)/C(=C/C=C/c2ccco2)SC1=S)c1ccccc1O	-64.8	nt	-6.1	74.8*
CN(C)c1ccc2nc3ccc(=[N+](C)C)cc-3sc2c1	+	-0.4	40.0*	-145.1
Cn1ncc(Cl)c1C(=O)N1CCN(c2ncccn2)CC1	2.5	-2.6	1.4	26.0
COc1ccc(C/C(N)=N/OC(=O)Cc2ccccc2)cc1OC	115.3*	0.0	-3.8	0.9
O=c1oc2ccccc2c(O)c1/C=C1\C=Nc2ccccc21	45.9*	-4.9	-7.7	4.7
O=C(CSc1nnc(NC(=O)C2CC2)s1)Nc1ccc(F)cc1	-12.8	-1.2	10.3	5.9
CCOc1cc(CN2CCSCC2)ccc1O	1.7	0.0	-7.1	73.9*
CCCCCCCCCCCCCCCCn1cc[n+](C)c1	102.4*	-5.9	-177.8	94.9*
CCOC(=O)c1c(C)[nH]c(C)c1C(=O)CSc1nc2ccccc2c(=O)n1-c1ccc(Cl)cc1	-23.4	-1.5	-0.2	-31.1
O=C(Nc1ccc2nc(-c3ccccn3)[nH]c2c1)C1CCCCC1	39.8*	-6.3	14.4	-3.0
CN1CCN(CCOc2cccc(Cl)c2)CC1	-16.1	-6.0	2.2	72.9*
CCN(CC)CCOc1ccc(Br)cc1	2.0	3.5	-11.0	18.7
COc1ccc(NC(=O)c2ccc(NC(=O)c3ccco3)cc2)c(OC)c1	nt	nt	-2.3	nt
Cc1ccc(CNC(=O)CN(C)S(=O)(=O)c2cccs2)cc1	-0.1	-4.3	4.4	85.7*
NNC(=O)c1ccc(COc2ccccc2)cc1	-8.9	-1.4	-4.8	-3.4
Cn1cccc1/C=C1\SC(=S)N(NC(=O)c2ccccc2O)C1=O	-17.3	nt	-9.7	8.0
CCN(CC)S(=O)(=O)c1ccc(NC(=O)c2cccc3c2C(=O)N(CCOC)C3)cc1	-4.3	-3.2	0.0	84.1*[fluorescence artefact?]
O=C(COc1ccc(/C=N/NC(=O)c2cc3ccccc3o2)cc1Cl)Nc1ccccc1	19.6	0.0	-23.0	79.0*
CC(=O)Nc1nc2cc3c(cc2s1)OCO3	-4.9	-9.4	0.1	11.4
Brc1ccc(C2Nc3cccc4cccc(c34)N2)s1	1.6	-6.5	23.1*	8.0
COc1ccc(CN2CCN(S(=O)(=O)c3ccc(F)cc3)CC2)cc1OC	-3.5	-1.4	-0.8	70.4*
COCCNC(=O)C(c1ccccc1C)N(C(=O)Cn1nnc2ccccc21)c1cccnc1 (stereo not drawn)	-15.1	15.0*	-6.2	8.1
SMILES	NCF1 inh	HMGR II inh	dFosB act	14-3-3 Bad inh
Cc1c(Cl)cccc1N1CC(C(=O)Nc2nccs2)CC1=O (stereo not drawn)	+	1.2	-3.9	nt
O=C(Cc1noc2ccccc12)NNC(=S)Nc1ccccc1	-7.3	-3.6	-3.9	-15.2
CCOC(=O)N1CCN(C(=O)C2CCN(Cc3ccc(O)c(OCC)c3)CC2)CC1	1.6	-2.5	3.4	-0.2
COc1ccc(C(CC(=O)c2ccc(O)cc2)S(=O)(=O)c2ccc(C)cc2)cc1 (stereo not drawn)	-13.1	-2.0	-14.6	-11.6
CC(C)N(C(=O)Cn1c(Cl)nc2ccccc21)C(C)C	-0.2	-4.2	-1.3	14.1
CC(C)c1ccc(OC(=O)c2cccc(S(=O)(=O)N3CCN(C)CC3)c2)cc1	nt	nt	-2.7	nt
CCC(C)NC(=O)CSc1nc2cc3c(cc2c(=O)n1Cc1ccco1)OCO3 (stereo not drawn)	30.1*	-2.7	-1.4	37.4
O=C(O)CCC(=O)/C=C/c1ccccc1	6.0	11.9*	5.1	-3.2
CC(=O)Nc1ccc(S(=O)(=O)N[C@@H](C)C(=O)OCc2ccc(Cl)cc2)cc1	-17.2	-1.2	-3.4	-6.4
CN(C)S(=O)(=O)c1cccc(NC(=O)Cn2cc(C(F)(F)F)cc(Cl)c2=O)c1	-1.4	16.4*	-9.9	-4.3
O=S(=O)(c1ccccc1)N1CCN(Cc2cccc(Cl)c2)CC1	-10.0	-4.9	-8.0	72.4*
CCN(CC)S(=O)(=O)c1ccc(C)c(NC(=O)COc2ccc(Cl)cc2Br)c1	-8.6	-5.3	-22.3	-8.8
O=C(CSc1nnc(SCc2ccccc2)s1)N/N=C/c1c[nH]c2ccccc12	42.5*	1.3	-13.8	93.6*
CCSc1sccc1C1C(C#N)=C(N)N(c2cccnc2)C2=C1C(=O)CCC2 (stereo not drawn)	-3.1	1.6	-7.4	90.2*
COc1cc(CNn2nnnc2N)cc(Br)c1OCc1c(Cl)cccc1Cl	-10.6	1.5	-13.8	-11.7
O=C(Cc1ccc(F)cc1)Nc1nc(-c2ccc(F)c(F)c2)cs1	nt	nt	-3.7	nt
CCC(CC)C(=O)c1c[nH]c(C(=O)NCc2cccs2)c1	-3.3	11.3*	1.8	-20.3
COc1ccc(NC(=O)c2ccc(-n3nc(C)cc3C)cc2)cc1OC	37.6*	-2.2	-2.8	-9.1
COc1ccccc1C1c2[nH]c3ccccc3c2C[C@H]2C(=O)N(C3CCN(Cc4ccccc4)CC3)CC(=O)N12 (stereo partly drawn)	nt	nt	37.9*	nt
COc1cc2c(cc1OC)-c1cc(NCc3ccccn3)nc(=O)n1CC2	7.1	1.5	-4.8	90.5*[fluorescence artefact?]
C=CCN(Cc1cn(C)nc1-c1cccc(Cl)c1)C1CCS(=O)(=O)C1 (stereo not drawn)	-0.7	3.6	-2.8	96.2*
O=C(Nc1ccccc1Cl)C1CCCN(S(=O)(=O)c2ccc(F)cc2)C1 (stereo not drawn)	-2.5	-3.4	-1.9	77.4*
CCOc1cccc2cc(-c3nnc(NCc4ccc5c(c4)OCO5)s3)c(=O)oc12	66.9*	0.7	4.1	83.1*[fluorescence artefact?]
Cc1cnc(C(=O)Nc2nc(-c3ccccc3)cs2)cn1	-17.0	-1.6	2.5	-0.8
O=[N+]([O-])c1ccc(/C=N/Nc2nc(N3CCCCC3)nc(N3CCCCC3)n2)cc1	-7.5	-6.1	0.7	-9.8
SMILES	NCF1 inh	HMGR II inh	dFosB act	14-3-3 Bad inh
O=C(CNC(=O)c1ccco1)NCc1ccc2c(c1)OCO2	nt	nt	1.9	nt
O=C(O)c1ccc(-n2cccc2/C=N\NC(=O)c2cc3cc(Br)ccc3o2)cc1	-53.9	nt	-6.7	79.7*
CN(C)CCCN(C(=O)c1ccc(S(=O)(=O)N2CCc3ccccc3C2)cc1)c1nc2c(F)cccc2s1	nt	nt	-1.5	nt
Cc1nnc(Nc2ccc3c(c2)OCO3)c2ccccc12	-4.0	-10.5	2.4	81.8*[fluorescence artefact?]
O=c1c2ccccc2sc2nc(C3CCCCC3)n(Cc3ccco3)c(=O)c12	-7.4	1.9	-11.4	73.4*
Cc1cccc(NC(=O)Cn2nnc3ccccc32)c1	-8.8	-8.1	-3.7	-5.8
CN(CC(=O)NCCc1ccccc1)S(=O)(=O)c1cccs1	-7.8	0.6	-0.5	25.8
COc1cccc(NC(=O)CSc2nc(C3CC3)nc3ccccc23)c1	nt	nt	4.2	nt
CSc1nc(N)c2c3c(sc2n1)CN(C)CC3	nt	nt	-12.2	nt
COc1ccccc1CNc1nc(=S)[nH]c2cc(OC)c(OC)cc12	nt	nt	-5.7	nt
Cc1cc(-c2n[nH]c(=S)n2Cc2ccccc2)cs1	41.0*	-1.3	1.3	12.3

Compound activity (PubChem BioAssay)
